# Results taken from PubChem BioAssay (NCI).
# The panel holds about 79,000 compounds, 15% with a hit somewhere; the sample as a whole holds those more often. A number with no mark means an inactive call. Activity calls are given as the source filed them. Rule as the data show it: active = growth inhibition above about 70%; inactive = the rest.
# Tests used:
# [1] = NCI Yeast Anticancer Drug Screen. Data for the rad52 strain (AID 147);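 also: 0% = growth of vehicle-treated control cultures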; conditions: S. cerevisiae rad52 mutant growth inhibition, stronger effect = higher value
# How it was run: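 Compounds are applied to a genetically defined yeast strain lacking normal DNA damage repair, and inhibition of growth is expressed relative to cultures given vehicle only.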
# [2] = NCI Yeast Anticancer Drug Screen. Data for the wt1 strain (AID 149);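 also: 0% = growth of vehicle-treated wt1 cultures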; conditions: S. cerevisiae wt1 strain (SPY 50644) growth inhibition, stronger effect = higher value
# How it was run: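 The wt1 strain was treated with compounds, and growth was compared with vehicle-treated cultures to give inhibition.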
# [3] = NCI Yeast Anticancer Drug Screen. Data for the rad50EPP+ strain (AID 151);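 also: 0% = growth of vehicle-treated control cultures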; conditions: S. cerevisiae rad50 mutant strain, stronger effect = higher value
# How it was run: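 Compounds were applied to the rad50EPP+ yeast strain, which bears a defined DNA repair alteration, and growth inhibition was determined relative to vehicle-treated cultures.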
# [4] = NCI Yeast Anticancer Drug Screen. Data for the mgt1 strain (AID 153); conditions: S. cerevisiae mgt1 mutant growth inhibition, stronger effect = higher value
# How it was run: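 Strain: mgt1 yeast, one of a set carrying defined DNA damage repair or cell cycle control alterations. Compound-treated growth compared with vehicle.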
# [5] = NCI Yeast Anticancer Drug Screen. Data for the rad50 strain (AID 155);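 also: 0% = growth of vehicle-only cultures of the same strain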; conditions: S. cerevisiae rad50 strain growth inhibition, stronger effect = higher value
# How it was run: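 Cells are treated with compound, grown, and their growth is then scored against vehicle-only cultures of the same repair-deficient yeast strain.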
# [6] = NCI Yeast Anticancer Drug Screen. Data for the mec2-1 strain (AID 157); conditions: S. cerevisiae mec2-1 strain, stronger effect = higher value
# How it was run: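 Strain: mec2-1 (DNA repair/cell cycle alteration). Compound exposure, then growth measured; inhibition expressed relative to vehicle.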
# [7] = NCI Yeast Anticancer Drug Screen. Data for the rad14 strain (AID 159);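 also: 0% = growth of vehicle-treated control cultures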; conditions: S. cerevisiae rad14 strain growth inhibition, stronger effect = higher value
# How it was run: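 Readout: yeast growth inhibition, referenced to vehicle-only cultures. Strain bears a defined alteration in DNA damage repair.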
# [8] = NCI Yeast Anticancer Drug Screen. Data for the sgs1 mgt1 strain (AID 161);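 also: 0% = growth of cultures given vehicle only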; conditions: S. cerevisiae sgs1 mgt1 strain, stronger effect = higher value
# How it was run: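 Read-out: growth inhibition vs vehicle controls. Cells: mutant yeast strain deficient in DNA damage repair.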
# [9] = NCI Yeast Anticancer Drug Screen. Data for the CLN2oe strain (AID 163);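 also: 0% = growth of vehicle-only control cultures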; conditions: S. cerevisiae CLN2oe strain, stronger effect = higher value
# How it was run: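 Growth of a genetically modified yeast strain is measured after compound exposure and compared with cultures given vehicle alone.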
# [10] = NCI Yeast Anticancer Drug Screen. Data for the cln2 rad14 strain (AID 165);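 also: 0% = growth equal to vehicle treated cultures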; conditions: S. cerevisiae cln2 rad14 strain, stronger effect = higher value
# How it was run: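 Compounds are applied to the cln2 rad14 yeast strain, and growth is then compared with that of vehicle-treated cultures to give inhibition.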
# [11] = NCI Yeast Anticancer Drug Screen. Data for the bub3 strain (AID 167); conditions: S. cerevisiae bub3 mutant strain, stronger effect = higher value
# How it was run: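 Part of a panel of yeast mutants defective in DNA damage repair or cell cycle regulation. Each strain is grown with compound, and inhibition is calculated relative to solvent-treated cultures.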
# [12] = NCI Yeast Anticancer Drug Screen. Data for the wt2 strain (AID 169);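 also: 0% = growth of vehicle-treated yeast cultures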; conditions: S. cerevisiae wt2 strain growth inhibition, stronger effect = higher value
# How it was run: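 This strain belongs to a panel of yeast strains with defined genetic alterations in DNA damage repair or cell cycle control. Compounds are applied, and growth inhibition is measured against vehicle-treated cultures.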
# [13] = NCI Yeast Anticancer Drug Screen. Data for the mlh1 strain (AID 171);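 also: 0% = growth of vehicle-treated control cultures of the same strain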; conditions: S. cerevisiae mlh1 strain growth inhibition, stronger effect = higher value
# How it was run: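 Growth of the mutant yeast strain after compound exposure, expressed as inhibition relative to vehicle-only controls.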
# [14] = NCI Yeast Anticancer Drug Screen. Data for the sgs1 strain (AID 173);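 also: 0% = growth of vehicle-only control cultures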; conditions: S. cerevisiae sgs1 mutant, stronger effect = higher value
# How it was run: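 Growth of a yeast strain bearing a defined genetic alteration is measured after compound treatment. Inhibition is expressed relative to vehicle-only controls.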
# [15] = NCI Yeast Anticancer Drug Screen. Data for the mlh1 rad18 strain (AID 175); conditions: S. cerevisiae mlh1 rad18 strain growth inhibition, stronger effect = higher value
# How it was run: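 Read-out is yeast growth inhibition, calculated against vehicle-only controls. The compound was applied to a strain engineered with DNA damage repair alterations.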
# [16] = NCI Yeast Anticancer Drug Screen. Data for the rad18 strain (AID 177); conditions: S. cerevisiae rad18 mutant growth inhibition, stronger effect = higher value
# How it was run: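 Growth of the mutant yeast strain after compound exposure, normalised to vehicle-only cultures.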
# [17] = at 5.0 µM (retest, dose inferred, filed as 0.5)
# [18] = at 50.0 µM (retest, dose inferred, filed as 5.0)
smiles,measurement,setting,value
COC(=O)c1ccc(NCC2=CC(=O)C=CC2=O)cc1O,growth inhibition,[1]; at 1.2 µM,13%
same,growth inhibition,[1]; at 3.7 µM,34%
same,growth inhibition,[1]; at 11.0 µM,80% (active)
same,growth inhibition,[1]; at 33.0 µM,97% (active)
same,growth inhibition,[1]; at 100.0 µM,92% (active)
same,growth inhibition,[2]; at 1.2 µM,-14%
same,growth inhibition,[2]; at 3.7 µM,2%
same,growth inhibition,[2]; at 11.0 µM,68%
same,growth inhibition,[2]; at 33.0 µM,97% (active)
same,growth inhibition,[2]; at 100.0 µM,93% (active)
same,growth inhibition,[3]; at 1.2 µM,17%
same,growth inhibition,[3]; at 3.7 µM,63%
same,growth inhibition,[3]; at 11.0 µM,89% (active)
same,growth inhibition,[3]; at 33.0 µM,97% (active)
same,growth inhibition,[3]; at 100.0 µM,92% (active)
same,growth inhibition,[4]; at 1.2 µM,9%
same,growth inhibition,[4]; at 3.7 µM,30%
same,growth inhibition,[4]; at 11.0 µM,77% (active)
same,growth inhibition,[4]; at 33.0 µM,97% (active)
same,growth inhibition,[4]; at 100.0 µM,91% (active)
same,growth inhibition,[5]; at 1.2 µM,12%
same,growth inhibition,[5]; at 3.7 µM,32%
same,growth inhibition,[5]; [17],12%
same,growth inhibition,[5]; at 11.0 µM,75% (active)
same,growth inhibition,[5]; at 33.0 µM,95% (active)
same,growth inhibition,[5]; [18],96% (active)
same,growth inhibition,[5]; at 50.0 µM,91% (active)
same,growth inhibition,[5]; at 100.0 µM,93% (active)
same,growth inhibition,[6]; at 1.2 µM,-2%
same,growth inhibition,[6]; at 3.7 µM,17%
same,growth inhibition,[6]; [17],13%
same,growth inhibition,[6]; at 11.0 µM,70% (active)
same,growth inhibition,[6]; at 33.0 µM,97% (active)
same,growth inhibition,[6]; [18],98% (active)
same,growth inhibition,[6]; at 50.0 µM,93.2% (active)
same,growth inhibition,[6]; at 100.0 µM,89% (active)
same,growth inhibition,[7]; at 1.2 µM,33%
same,growth inhibition,[7]; at 3.7 µM,61%
same,growth inhibition,[7]; at 11.0 µM,98% (active)
same,growth inhibition,[7]; at 33.0 µM,98% (active)
same,growth inhibition,[7]; at 100.0 µM,92% (active)
same,growth inhibition,[8]; [17],50%
same,growth inhibition,[8]; [18],98% (active)
same,growth inhibition,[8]; at 50.0 µM,93.5% (active)
same,growth inhibition,[9]; at 1.2 µM,8%
same,growth inhibition,[9]; at 3.7 µM,33%
same,growth inhibition,[9]; at 11.0 µM,78% (active)
same,growth inhibition,[9]; at 33.0 µM,96% (active)
same,growth inhibition,[9]; at 100.0 µM,93% (active)
same,growth inhibition,[10]; [17],36%
same,growth inhibition,[10]; [18],93% (active)
same,growth inhibition,[10]; at 50.0 µM,89.9% (active)
same,growth inhibition,[11]; at 1.2 µM,-3%
same,growth inhibition,[11]; at 3.7 µM,10%
same,growth inhibition,[11]; [17],66%
same,growth inhibition,[11]; at 11.0 µM,20%
same,growth inhibition,[11]; at 33.0 µM,95% (active)
same,growth inhibition,[11]; [18],98% (active)
same,growth inhibition,[11]; at 50.0 µM,91.1% (active)
same,growth inhibition,[11]; at 100.0 µM,93% (active)
same,growth inhibition,[12]; at 1.2 µM,20%
same,growth inhibition,[12]; at 3.7 µM,56%
same,growth inhibition,[12]; at 11.0 µM,94% (active)
same,growth inhibition,[12]; at 33.0 µM,97% (active)
same,growth inhibition,[12]; at 100.0 µM,92% (active)
same,growth inhibition,[13]; at 1.2 µM,17%
same,growth inhibition,[13]; at 3.7 µM,51%
same,growth inhibition,[13]; at 11.0 µM,90% (active)
same,growth inhibition,[13]; at 33.0 µM,98% (active)
same,growth inhibition,[13]; at 100.0 µM,94% (active)
same,growth inhibition,[14]; at 1.2 µM,3%
same,growth inhibition,[14]; at 3.7 µM,30%
same,growth inhibition,[14]; at 11.0 µM,76% (active)
same,growth inhibition,[14]; at 33.0 µM,97% (active)
same,growth inhibition,[14]; at 100.0 µM,91% (active)
same,growth inhibition,[15]; [17],0%
same,growth inhibition,[15]; [18],93% (active)
same,growth inhibition,[15]; at 50.0 µM,92.2% (active)
same,growth inhibition,[16]; at 1.2 µM,18%
same,growth inhibition,[16]; at 3.7 µM,32%
same,growth inhibition,[16]; at 11.0 µM,85% (active)
same,growth inhibition,[16]; at 33.0 µM,97% (active)
same,growth inhibition,[16]; at 100.0 µM,95% (active)
Cc1c(C(=O)C(=O)c2ccccc2)c(C)c(C(=O)C(=O)c2ccccc2)c(C)c1C(=O)C(=O)c1ccccc1,growth inhibition,[1]; at 1.2 µM,-4%
same,growth inhibition,[1]; at 3.7 µM,-5%
same,growth inhibition,[1]; at 11.0 µM,-7%
same,growth inhibition,[1]; at 33.0 µM,-17%
same,growth inhibition,[1]; at 100.0 µM,-14%
same,growth inhibition,[2]; at 1.2 µM,0%
same,growth inhibition,[2]; at 3.7 µM,1%
same,growth inhibition,[2]; at 11.0 µM,-1%
same,growth inhibition,[2]; at 33.0 µM,-4%
same,growth inhibition,[2]; at 100.0 µM,-5%
same,growth inhibition,[3]; at 1.2 µM,0%
same,growth inhibition,[3]; at 3.7 µM,-1%
same,growth inhibition,[3]; at 11.0 µM,-3%
same,growth inhibition,[3]; at 33.0 µM,-5%
same,growth inhibition,[3]; at 100.0 µM,-17%
same,growth inhibition,[4]; at 1.2 µM,-2%
same,growth inhibition,[4]; at 3.7 µM,-2%
same,growth inhibition,[4]; at 11.0 µM,-5%
same,growth inhibition,[4]; at 33.0 µM,-21%
same,growth inhibition,[4]; at 100.0 µM,-9%
same,growth inhibition,[5]; at 1.2 µM,-11%
same,growth inhibition,[5]; at 3.7 µM,-21%
same,growth inhibition,[5]; [17],11%
same,growth inhibition,[5]; at 11.0 µM,-29%
same,growth inhibition,[5]; at 33.0 µM,-12%
same,growth inhibition,[5]; [18],86% (active)
same,growth inhibition,[5]; at 50.0 µM,54.1%
same,growth inhibition,[5]; at 100.0 µM,-19%
same,growth inhibition,[6]; at 1.2 µM,-2%
same,growth inhibition,[6]; at 3.7 µM,1%
same,growth inhibition,[6]; [17],18%
same,growth inhibition,[6]; at 11.0 µM,-1%
same,growth inhibition,[6]; at 33.0 µM,-3%
same,growth inhibition,[6]; [18],90% (active)
same,growth inhibition,[6]; at 50.0 µM,61.4%
same,growth inhibition,[6]; at 100.0 µM,-11%
same,growth inhibition,[7]; at 1.2 µM,-2%
same,growth inhibition,[7]; at 3.7 µM,-3%
same,growth inhibition,[7]; at 11.0 µM,-4%
same,growth inhibition,[7]; at 33.0 µM,-8%
same,growth inhibition,[7]; at 100.0 µM,-13%
same,growth inhibition,[8]; [17],-5%
same,growth inhibition,[8]; [18],86% (active)
same,growth inhibition,[8]; at 50.0 µM,75.7% (active)
same,growth inhibition,[9]; at 1.2 µM,1%
same,growth inhibition,[9]; at 3.7 µM,-5%
same,growth inhibition,[9]; at 11.0 µM,-5%
same,growth inhibition,[9]; at 33.0 µM,-10%
same,growth inhibition,[9]; at 100.0 µM,-13%
same,growth inhibition,[10]; [17],94% (active)
same,growth inhibition,[10]; [18],84% (active)
same,growth inhibition,[10]; at 50.0 µM,63.1%
same,growth inhibition,[11]; at 1.2 µM,-2%
same,growth inhibition,[11]; at 3.7 µM,0%
same,growth inhibition,[11]; [17],97% (active)
same,growth inhibition,[11]; at 11.0 µM,-2%
same,growth inhibition,[11]; at 33.0 µM,-8%
same,growth inhibition,[11]; [18],91% (active)
same,growth inhibition,[11]; at 50.0 µM,56.4%
same,growth inhibition,[11]; at 100.0 µM,-16%
same,growth inhibition,[12]; at 1.2 µM,-3%
same,growth inhibition,[12]; at 3.7 µM,-1%
same,growth inhibition,[12]; at 11.0 µM,-4%
same,growth inhibition,[12]; at 33.0 µM,-6%
same,growth inhibition,[12]; at 100.0 µM,-10%
same,growth inhibition,[13]; at 1.2 µM,1%
same,growth inhibition,[13]; at 3.7 µM,1%
same,growth inhibition,[13]; at 11.0 µM,1%
same,growth inhibition,[13]; at 33.0 µM,-3%
same,growth inhibition,[13]; at 100.0 µM,-8%
same,growth inhibition,[14]; at 1.2 µM,0%
same,growth inhibition,[14]; at 3.7 µM,0%
same,growth inhibition,[14]; at 11.0 µM,-4%
same,growth inhibition,[14]; at 33.0 µM,-5%
same,growth inhibition,[14]; at 100.0 µM,-13%
same,growth inhibition,[15]; [17],9%
same,growth inhibition,[15]; [18],87% (active)
same,growth inhibition,[15]; at 50.0 µM,72.5% (active)
same,growth inhibition,[16]; at 1.2 µM,-3%
same,growth inhibition,[16]; at 3.7 µM,-4%
same,growth inhibition,[16]; at 11.0 µM,-6%
same,growth inhibition,[16]; at 33.0 µM,-13%
same,growth inhibition,[16]; at 100.0 µM,-20%
